Screening data as filed in PubChem BioAssay.
HCMV antiviral = qHTS Assay for inhibitors of the human cytomegalovirus (HCMV). HFF cells, HCMV-luciferase reporter, 72 h; stronger effect = lower value. activity change, negative = inhibition, % at 57.5 µM. hit rate 4.5% among 410,000; in the data active = activity change below about -60%; inconclusive = no clear call, values can overlap the other calls; inactive = above about -39%
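Human foreskin fibroblasts infected with luciferase-reporter HCMV at MOI 1 PFU/cell, compounds at two doses. Luciferase measured 72 h post infection; normalized to buffer-only basal and Salinomycin (10uM) controls.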
MARV entry inh = qHTS for inhibitors of binding or entry into cells for Marburg Virus. Marburg virus pseudotyped entry inhibition, cell reporter. Potency, µM (top dose mostly 37.8 µM), for the others: at the highest dose activity change, negative = inhibition, usual class: inhibitors. hit rate 1.8% among 300,000. AID 540276, 2011; calls by dose curve; tested in HEK293 cells; note: potency is the fitted concentration of half-maximal effect
Vaccinia mCherry = qHTS for Stage-Specific Inhibitors of Vaccinia Orthopoxvirus: mCherry Reporter Primary qHTS. Vaccinia virus mCherry reporter infection, fluorescence. Potency, µM (titrated, usually from 36.5 µM), for the others: at the top dose activity change, negative = inhibition, usual class: inhibitors. hit rate 0.63% among 310,000; calls by dose curve; tested in A549 cells; note: potency is the fitted concentration of half-maximal effect; nearly all actives have a fitted effect of over 35% in size
FMDV antiviral = High Throughput Screening for Foot and Mouth Disease Virus Antivirals; FMDV antiviral cell-based qHTS; Potency, µM (top dose mostly 57.9 µM), for inactives: top-dose activity change, negative = inhibition, actives largely listed as inhibitors; hit rate 1.2% among 410,000; calls by dose curve; tested in HEK293T cells; note: read-out not given here; potency is the fitted concentration of half-maximal effect; nearly all actives have a fitted effect of over 45% in size
VACV Venus inh = qHTS for Stage-Specific Inhibitors of Vaccinia Orthopoxvirus: Venus Reporter Primary qHTS; Vaccinia virus Venus reporter expression, fluorescence; Potency, µM (highest dose often 36.5 µM), inactives show at the top dose activity change, negative = inhibition, usual class: inhibitors; hit rate 0.46% among 330,000; calls by dose curve; tested in A549 cells; note: potency is the fitted concentration of half-maximal effect; nearly all actives have a fitted effect of over 30% in size
LASV entry inh = qHTS for Inhibitors of binding or entry into cells for Lassa Virus. Lassa virus pseudotype entry inhibition, cell reporter. Potency, µM (highest dose often 37.9 µM), inactives show at the top dose activity change, negative = inhibition, most hits filed as inhibitors. hit rate 1.2% among 300,000. AID 540256, 2011; calls by dose curve; tested in HEK293 cells; note: potency is the fitted concentration of half-maximal effect; nearly all actives have a fitted effect of over 50% in size
* hit, by the source's call; [ ] = remark or other dose. Shown are actives, neighbours in structure and some others; about 6.5% of the full set was active somewhere. % is set by controls: 0 for no effect and ±100 for the full control effect.

`Cc1cc(C(=O)CCl)c(C)n1CCc1ccc(Cl)cc1` gave HCMV antiviral -98*, MARV entry inh inconclusive, Vaccinia mCherry -12%, FMDV antiviral 22µM*, VACV Venus inh -16% and LASV entry inh inconclusive.
Screening CC(=O)Nc1nc(-c2ccc3c(c2)CCN3C(=O)C2CC2)c(C)s1 returned HCMV antiviral -98*, MARV entry inh inconclusive, Vaccinia mCherry -16%, FMDV antiviral 52%, VACV Venus inh -17% and LASV entry inh 14%[46.1 µM].
Screening Cc1ccc(S(=O)(=O)N2CCN(c3nc(-n4ccnc4)nc4ccccc34)CC2)cc1 returned Vaccinia mCherry inactive and VACV Venus inh -17%.
COc1ccc(C(=O)OCc2nnc(-c3ccccc3)o2)cc1S(=O)(=O)N1CCOCC1 was read as HCMV antiviral -33, MARV entry inh inconclusive, Vaccinia mCherry -2%, FMDV antiviral 17%, VACV Venus inh 0% and LASV entry inh 12%.
`COc1cccc(N2CC(NC(=O)CCCc3ccccc3)CC2=O)c1` (stereo not drawn) gave HCMV antiviral -6, Vaccinia mCherry -14%[7.34 µM], FMDV antiviral -12%, VACV Venus inh -18%[7.34 µM] and LASV entry inh 2%[46.1 µM].
`COc1ccc(CCn2c(C)cc(C(=O)CCl)c2C)cc1OC` gave HCMV antiviral -100* and FMDV antiviral 20µM*.
O=C(NC(=S)NNC(=O)c1cnccn1)c1ccc(Cl)cc1 was read as HCMV antiviral 94, MARV entry inh -15%[46.1 µM], Vaccinia mCherry -20%[7.34 µM], FMDV antiviral 24%, VACV Venus inh -14%[7.34 µM] and LASV entry inh -22%.
For CN=c1scc(-c2ccc(F)cc2)n1/N=C/c1ccc(O)c(O)c1 the results were HCMV antiviral -67*, MARV entry inh 18µM*, Vaccinia mCherry inconclusive, FMDV antiviral 1.3µM*, VACV Venus inh -18% and LASV entry inh inconclusive.
For O=S(=O)(NCC(c1ccco1)S(=O)(=O)c1cccs1)c1ccc(Cl)cc1 (stereo not drawn) the results were HCMV antiviral inconclusive, Vaccinia mCherry -12%[7.34 µM], FMDV antiviral 20%, VACV Venus inh -8%[7.34 µM] and LASV entry inh -10%[46.1 µM].
Screening CCc1ccccc1NC(=O)C(=O)NCC(c1cccnc1)N1CCN(c2ccccc2F)CC1 (stereo not drawn) returned HCMV antiviral -8, Vaccinia mCherry -9%, FMDV antiviral 40µM*, VACV Venus inh -18% and LASV entry inh -24%[46.1 µM].
`Cc1ccc(NC(=O)N(Cc2ccc3c(c2)OCO3)C2CCN(Cc3ccccc3)CC2)cc1Cl` gave HCMV antiviral -71*, Vaccinia mCherry inconclusive, FMDV antiviral -15%, VACV Venus inh inconclusive and LASV entry inh 11µM*.
For COc1cccc(/C=C/c2nccc3ccccc23)c1OC the results were Vaccinia mCherry -20% and VACV Venus inh -17%.
Screening COc1ccccc1N1CCN(Cc2cc(COC(C)C)c3cccnc3c2O)CC1 returned HCMV antiviral -85*, MARV entry inh 4µM*, Vaccinia mCherry inconclusive, FMDV antiviral -16%, VACV Venus inh inconclusive and LASV entry inh inconclusive.
Screening CC(=O)Nc1ccc(S(=O)(=O)N(C)C2CCN(C)CC2)cc1 returned HCMV antiviral -27, MARV entry inh -8%, Vaccinia mCherry -9%, FMDV antiviral -11%, VACV Venus inh 3% and LASV entry inh 2%.
Cc1ccccc1Nc1c(-c2ccc(N3CCOCC3)cc2)nc2ccc(Cl)cn12 was read as HCMV antiviral 71, MARV entry inh -29%[46.1 µM], Vaccinia mCherry -25%, FMDV antiviral 12%, VACV Venus inh -13% and LASV entry inh -15%[46.1 µM].
CCOC(=O)c1cc(C#N)c(N2CCN(C(=O)c3ccccc3)CC2)nc1C(F)(F)F was read as HCMV antiviral -27, MARV entry inh inconclusive, Vaccinia mCherry -14%, FMDV antiviral inconclusive, VACV Venus inh -11% and LASV entry inh 11µM*.
`O=C(NCc1cccs1)c1nn(-c2ccccc2F)nc1CO` gave HCMV antiviral -66*, MARV entry inh 12%[46.1 µM], Vaccinia mCherry -23%, FMDV antiviral inconclusive, VACV Venus inh -25% and LASV entry inh -26%[46.1 µM].
Screening CCN(CC)C(=O)c1sc2c(c1C)c(=O)n(-c1ccccc1)c(=O)n2CC(=O)N(CC)c1cccc(C)c1 returned HCMV antiviral 11, Vaccinia mCherry -9%, FMDV antiviral -1%, VACV Venus inh 4% and LASV entry inh -24%[46.1 µM].
For Cc1cc(C(=O)N/N=C/c2cc(N=Nc3ccccc3)ccc2O)n[nH]1 the results were MARV entry inh 0.5µM*, Vaccinia mCherry inconclusive, FMDV antiviral 10%, VACV Venus inh inconclusive and LASV entry inh 11µM*.
`CC(=O)Nc1ccc(CN2C(=O)C(C)ON=C2c2ccccc2-c2ccco2)cc1` (stereo not drawn) gave HCMV antiviral 37, Vaccinia mCherry 24%, FMDV antiviral -20% and VACV Venus inh 11%.
COc1ccc(S(=O)(=O)Nc2ccc(Nc3ccccc3)cc2)cc1 was read as HCMV antiviral -70* and FMDV antiviral 7%.
For CC1CCC/C=C/C2CC(O)CC2C(O)/C=C/C(=O)O1 (stereo not drawn) the results were HCMV antiviral -100*, MARV entry inh 0.4µM*, Vaccinia mCherry inconclusive, FMDV antiviral -24%, VACV Venus inh inconclusive and LASV entry inh inconclusive.
For COc1cc(OC)c2nc(-c3cc4c(c(OC)c3)OCCN(C(=O)CC3NC(=O)c5ccccc53)C4)cc(C)c2c1 (stereo not drawn) the results were Vaccinia mCherry -10%, FMDV antiviral -15% and VACV Venus inh -10%.
Cc1ccc(N(C)C(=O)C2CCN(S(=O)(=O)c3cn(C)cn3)CC2)cc1 was read as HCMV antiviral 12, Vaccinia mCherry inactive, FMDV antiviral 4%, VACV Venus inh -12% and LASV entry inh 8%[46.1 µM].
CC(=O)c1cccc(-c2ccnc3c2CC(C(=O)Nc2ccc(C(C)C)cc2)O3)c1 (stereo not drawn) was read as HCMV antiviral -82*, Vaccinia mCherry 46%, FMDV antiviral -14% and VACV Venus inh 5%.
O=C(Cc1cccc2ccccc12)NCC(=O)N1CCN(CC(=O)Nc2ccc(F)cc2)CC1 was read as HCMV antiviral 45, Vaccinia mCherry -5%, FMDV antiviral inconclusive and VACV Venus inh -20%.
For COC(=O)[C@@]1(C=C2c3ccc(F)cc3[C@@H](OC)[C@@H]2C)[C@@H]2C=CC[C@@H]21 the results were MARV entry inh -19%[14.2 µM].
`COc1ccccc1NS(=O)(=O)c1cc(C(=O)N2CC(C)CC(C)C2)ccc1C` (stereo not drawn) gave HCMV antiviral 10, MARV entry inh 8.2µM*, FMDV antiviral -9% and LASV entry inh 18%.
